# In the supplement of paper PMC3334620:
# Whole data set: some 33,000 sequences, median “E-score (-0.5 to 0.5)” near -0.012, cut for the highest 2% near 0.29. Only a selection was taken, and the highest values are over-represented in it overall.
# Target: T1, Ybr033w (UniProt P38073)
# T1 sequence: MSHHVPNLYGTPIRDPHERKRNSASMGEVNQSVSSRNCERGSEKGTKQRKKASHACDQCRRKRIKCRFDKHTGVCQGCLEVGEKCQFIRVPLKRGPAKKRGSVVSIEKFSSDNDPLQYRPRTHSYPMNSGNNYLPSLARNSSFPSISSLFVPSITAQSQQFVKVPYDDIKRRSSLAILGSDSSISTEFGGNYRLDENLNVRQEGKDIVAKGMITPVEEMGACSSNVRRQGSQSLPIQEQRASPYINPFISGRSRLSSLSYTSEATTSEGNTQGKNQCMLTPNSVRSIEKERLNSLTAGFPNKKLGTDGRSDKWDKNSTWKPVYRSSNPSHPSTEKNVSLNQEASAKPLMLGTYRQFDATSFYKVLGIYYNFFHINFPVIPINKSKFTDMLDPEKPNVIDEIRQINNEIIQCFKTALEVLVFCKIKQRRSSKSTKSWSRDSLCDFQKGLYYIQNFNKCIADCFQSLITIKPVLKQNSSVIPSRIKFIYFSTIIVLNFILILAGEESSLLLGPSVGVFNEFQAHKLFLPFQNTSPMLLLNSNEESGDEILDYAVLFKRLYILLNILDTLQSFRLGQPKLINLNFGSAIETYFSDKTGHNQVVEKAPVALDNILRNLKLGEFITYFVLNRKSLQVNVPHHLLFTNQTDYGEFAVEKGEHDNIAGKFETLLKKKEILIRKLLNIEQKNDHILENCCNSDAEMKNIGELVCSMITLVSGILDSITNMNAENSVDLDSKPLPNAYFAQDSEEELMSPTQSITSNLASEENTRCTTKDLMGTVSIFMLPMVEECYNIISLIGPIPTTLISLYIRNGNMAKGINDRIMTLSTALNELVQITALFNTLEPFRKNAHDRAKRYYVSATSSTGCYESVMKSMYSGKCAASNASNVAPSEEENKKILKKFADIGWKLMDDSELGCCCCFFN
# Assay: PBM E-score (8-mer binding enrichment) (E-score (-0.5 to 0.5)); higher = stronger / more preferred TF binding
# Conditions: protein concentration: 200 nM; construct: GST-full length
# Procedure, shortened: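 Using PURExpress in vitro transcription/translation, GST-tagged yeast transcription factors were made in full-length or DNA-binding-domain form. These were applied at about 100-200 nM to double-stranded universal all-10-mer Agilent arrays, and bound protein was detected with fluorescent anti-GST. Scans were normalised with masliner before the Universal PBM Analysis Suite assigned E-scores to ungapped eight-base words pooled with their reverse complements.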
row,Sequence,PBM E-score
1,GGACGCGA,-0.0773
2,ATAGTTCA,0.202
3,ACATGACC,-0.186
4,AATTATTC,0.423
5,ATAATTCC,0.348
6,TATAAATA,0.289
7,GGAAGAAC,0.461
8,CCCGGAAA,0.192
9,GTTATTAA,0.229
10,ACAACCAT,0.297
11,TGCATTAA,0.256
12,TAGCAATA,0.16
13,CTGTTCCA,0.0353
14,CCTTGTTC,-0.124
15,AGAACAAT,0.209
16,AAGATAAG,0.0844
17,CGGAATAC,0.186
18,ACCTGCGG,-0.146
19,TCGGATAA,0.335
20,AATTAGCG,0.161
21,ATGAACAT,0.217
22,ATATTTAA,0.372
23,ACAGTCGC,-0.136
24,ATTAATTC,0.291
25,AGAGTAGG,0.0322
26,TATCCGCA,0.306

row,Sequence,PBM E-score
1,ATTCGTGG,0.0347
2,GATATACA,0.144
3,TATTGTGA,0.105
4,AGAAAAAT,0.269
5,TAATTTCA,0.289
6,ATTGTTTG,0.118
7,CAGGCGGA,0.122
8,CCGGGCGA,-0.226
9,GAAGAGCC,-0.13
10,AGATTGAC,0.0305
11,AACTTAAG,0.0775
12,AACTTCCC,0.00652
13,CTGGAAAA,0.377
14,TAGGTGCA,-0.0741
15,GTTCGAAC,0.209
16,CAATGACG,-0.158
17,ACGGAAGA,0.338
18,AATATTCG,0.161
19,AGCACAGC,0.0732
20,AAATACTC,0.316
21,GTATTTTA,0.23
22,CTCGTGGC,-0.173
23,GTTTTCCA,0.215
24,ATACATAA,0.309
25,ACACCGAT,-0.185
26,AGAAAGTC,0.173

row,Sequence,PBM E-score
1,CATGTTCC,0.0191
2,TGAAGGAA,0.211
3,CGTTCTTC,0.0897
4,GTAAGTCA,0.0193
5,ATTTAATC,0.352
6,GAAATCCA,0.108
7,AGGTTGAG,-0.167
8,AGAAATCC,0.0392
9,CGCGAGCA,-0.12
10,AATGAAAT,0.282
11,ATTAAATC,0.213
12,CAATTAAC,0.224
13,ATTTTCCC,0.386
14,TAGCGTGA,0.00864
15,CCAGCGAC,-0.116
16,CTTTTTCC,0.361
17,CCATATTA,0.146
18,CCTATTAA,0.139
19,CAGGTAGG,-0.052
20,CCAAAAAC,0.132
21,GATTTTCA,0.205
22,ATTACTAA,0.225
23,CAATGAAG,0.0396
24,CTTAATAC,0.136
25,AGGATAAC,-0.109
26,GAAGGCCC,-0.223

row,Sequence,PBM E-score
1,AAAATATA,0.28
2,CTGAGACC,-0.291
3,ACAATAAC,0.246
4,TCCTCGAA,0.126
5,GGGGAACA,0.00453
6,ACGAGTGC,-0.0558
7,GTACCATA,0.00958
8,CACCTATA,0.0106
9,AACTATAC,0.151
10,AGAAATTG,0.281
11,TGTTATAA,0.19
12,CAATTGCC,0.0461
13,ATTAACTA,0.181
14,CATTACTC,0.11
15,GAGAGGTA,-0.223
16,AATTAAGA,0.171
17,AATATATA,0.277
18,AGACTGCA,-0.156
19,CATAATTC,-0.00123
20,CCCAAGCA,-0.0848
21,CCCCAAGA,-0.0572
22,ATTCCACC,0.208
23,AGATCTTG,-0.00564
24,AACTTAAA,0.237
25,ACGGGCTA,-0.252
26,CGGAAATA,0.433

row,Sequence,PBM E-score
1,CGTCTGTA,-0.11
2,CAAAATTC,0.308
3,AAATTCTA,0.217
4,ACTTTAAT,0.114
5,CTCTAGCA,-0.0957
6,AGGCTCAT,-0.0489
7,CCGGAACC,-0.16
8,AGATTCTG,-0.0373
9,ATGAACTA,0.303
10,CCTGCTCA,-0.156
11,GCGGAAGA,0.236
12,AACAAACA,0.193
13,GAAGCTGA,0.135
14,GATGATCA,0.0749
15,CAGCACTC,0.0472
16,ACCAAAAT,0.111
17,AGCAAAAA,0.319
18,ATAATTTG,0.35
19,TCATTAAA,0.319
20,AAATAGAC,0.101
21,CGAATAGA,-0.0851
22,GTGCGCAC,0.0505
23,GCACTGTA,0.0862
24,AATTAACA,0.295
25,TCAAGAGA,0.0989
26,AACTACCC,0.0868

row,Sequence,PBM E-score
1,AGGATTAC,0.106
2,AATAAATT,0.314
3,GTTTATTA,0.276
4,CTTCTTCC,0.0741
5,ATATTGAG,0.259
6,AAATATCC,0.273
7,TGGGAACA,0.111
8,ATTACAGC,-0.21
9,ATAATTAT,0.372
10,CTTATTTA,0.106
11,ACTAGATA,0.304
12,GATCGACC,0.0146
13,AAATATTT,0.357
14,AATGCATG,0.0293
15,CAATATTA,0.27
16,AACAATTC,0.205
17,AAATAATT,0.388
18,CTTAATAA,0.182
19,AATAATCA,0.234
20,AGTAAGAC,-0.00585
21,AACCAGCC,-0.0273
22,CCTAGCCG,-0.157
23,CCGAAGTC,-0.0348
24,ATTCCGAG,0.242
25,CACTAGTA,0.0533
26,AATAGTAT,0.293

row,Sequence,PBM E-score
1,GAGTTAAA,0.0599
2,ATTCATCC,0.349
3,ATAAGGAT,0.297
4,GATGTCAA,0.0645
5,CATATTCC,0.0424
6,GCGATTAA,0.19
7,CACCTCTC,-0.283
8,CTTAATGA,-0.0192
9,TATATTAA,0.324
10,GACGATTA,-0.0748
11,ATATTTTG,0.234
12,CATATACA,0.324
13,TAAATAGA,0.0889
14,CATTTTAG,0.234
15,GAATTAAA,0.149
16,ATATTAAA,0.355
17,AGTATTAA,0.295
18,AGCACTTC,0.0586
19,CCAAAAAA,0.332
20,CATATTAC,0.17
